# An excerpt weighted towards active compounds, which were near 10% of everything screened.
# Six1-Eya2 inh: blocks human Six1 binding to Eya2. AID 651725. activity change, % (concentration not given with the values). AlphaScreen GST-Six1/His-Eya2 binding, biochemical; active compounds read low. hit rate 0.56% among 360,000. Q15475+O00167; in the data active = activity change below about -65%; inconclusive = mostly about -30% to -63%
#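 AlphaScreen with GST-Six1 and His-Eya2 (5X mix: 250 nM and 500 nM), glutathione donor and nickel acceptor beads; buffer 50 mM Tris pH 8.0, 300 mM NaCl, 1 mM TCEP; 1 h at 37 C in the dark.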
# CtBP-E1A blk: inhibitors of CtBP/E1A interaction. AlphaScreen GST-E1A/His-CtBP binding, 1536-well; active compounds read low. AID 651724. hit rate 0.49% among 340,000. activity change, % (concentration not given with the values); in the data active = activity change below about -65%; inconclusive = mostly about -30% to -63%
#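 GST-E1A and His-tagged CtBP (125 nM each as 5X stock) were preincubated with pin-transferred compound for 2 h at 37 °C in the dark, then glutathione donor and nickel acceptor beads were added for 1 h before AlphaScreen reading.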
# G9a inh: G9a (human) methyltransferase inhibition | Q96KQ7 | G9a H3K9 monomethylation, AlphaScreen, 2 h | Potency, µM (titrated, usually from 102 µM), most hits filed as inhibitors | hit rate 8.8% among 350,000 | AID 504332; also: nearly all actives have a fitted effect of over 75% in size
#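 Chemiluminescent proximity detection of H3K9 monomethylation, read after 10 min bead incubation in the dark. Reaction: 20 nM G9a, 500 nM biotin-H3K9 peptide, 20 uM SAM cofactor, 2 h, room temperature, following 15 min enzyme-compound preincubation.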
# BAZ2B inh: inhibitors of human BAZ2B bromodomain; Q9UIF8; hit rate 4.4% among 360,000; AID 504333; AlphaScreen BAZ2B-H3K14Ac peptide displacement; Potency, µM (titrated, usually from 114 µM), actives largely listed as inhibitors; also: nearly all actives have a fitted effect of over 60% in size
#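 Complex of BAZ2B and biotin-H3K14Ac (50 nM apiece) forms over 30 min at RT, then faces library compounds up to 110 uM for another 30 min; AlphaScreen beads added, 20 min dark incubation, luminescence read.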
# HP1b binding inh: inhibitors of HP1-beta chromodomain binding to methylated histone tails | P83916 | AlphaScreen HP1-beta / biotin-H3K9me3 peptide binding | Potency, µM (highest dose often 114 µM), most hits filed as inhibitors | hit rate 0.56% among 390,000 | AID 540317; also: nearly all actives have a fitted effect of over 70% in size
#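 HP1-beta protein (50 nM final) preincubated 30 min at room temperature with biotinylated H3(1-18)K9me3 peptide (50 nM) in PBS pH 7.4, 0.01% Tween-20, then compound added for 30 min. AlphaScreen streptavidin donor/nickel chelate acceptor beads (10 ug/mL final), 30 min dark, luminescence read.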
# JMJD2A Tudor inh: blocks the human JMJD2A Tudor domain; O75164; AlphaScreen JMJD2A-Tudor / H3K4me3 peptide binding; Potency, µM (titrated, usually from 114 µM), usual class: inhibitors; hit rate 4.4% among 390,000; AID 504339; also: nearly all actives have a fitted effect of over 50% in size
# Numbers stand for hits; i = inactive; ? = inconclusive; nt = not tested or not shown; [ ] = another dose, or the depositor's remark. Unless noted, calls follow the shape of the dose curve; as a rule, active = well fitted inhibition curve with a large enough effect; inconclusive = small, poorly fitted or top-dose-only effect; inactive = no such curve, though single readings can be large or run the other way.
SMILES,Six1-Eya2 inh,CtBP-E1A blk,G9a inh,BAZ2B inh,HP1b binding inh,JMJD2A Tudor inh
Cc1cc(C)c(OCCOCCn2c(-c3ccc(Cl)cc3)nc3ccccc3c2=O)c(C)c1,nt,nt,i,i,i,i
COCCCNC(=O)c1c(NC(=O)Cc2coc3cc(C)cc(C)c23)sc2c1CCCC2,nt,nt,i,i,i,i
Cc1cc(C)n2cc(CSc3nc4ccccc4[nH]3)nc2n1,i,i,20µM,i,i,i
COc1ccccc1CNC(=O)c1cc2c(-c3ccc(Cl)cc3)nn(C)c2s1,nt,nt,i,nt,i,i
Cn1c(=O)c2c(nc(CN3CCN(C(=O)c4ccco4)CC3)n2Cc2ccc(Cl)cc2)n(C)c1=O,i,i,50µM,?,i,i
CCN1C(=O)/C(=C2\SC(=S)N(CCCOC)C2=O)c2ccccc21,i,i,i[12.7 µM],?,?,?
Cc1ccc(C)c(Cn2c(=O)n(-c3ccc(F)cc3)c(=O)c3sc4ccccc4c32)c1,nt,nt,i,i,i,i
O=[N+]([O-])c1cc2c(c(CSc3nnc(Nc4ccccc4)s3)c1)OCOC2,i,i,3.55µM,i,i,i
Cc1ccc(CC(=O)Nc2ccc3c(c2)N(C)C(=O)c2ccccc2S3)cc1,nt,nt,3.98µM,?,?,?
O=C(COC(=O)c1cnccn1)N=c1sccn1Cc1ccccc1Cl,i,i,56µM,i,i,i
COc1ccc(NC(=O)c2nnn(Cc3nc(-c4cc(Br)ccc4OC)oc3C)c2C)cc1,nt,nt,i,i,i,i
CN(C(=S)NC(=O)c1ccc(Cl)cc1)C1CCCCC1,i,i,8.91µM,44.7µM,i,i
CCCCCCCCC[n+]1cccc2c3ccccc3ccc21,i,i,nt,i,i,i
CCCC(=O)OC1(C(=O)CO)CCC2C3CCC4=CC(=O)CCC4(C)C3C(O)CC21C (configuration not stated),nt,nt,i,nt,nt,nt
Clc1ccc(CN(CCCNc2ncnc(NCCCc3cnc[nH]3)n2)c2ccc(Br)cn2)cc1Cl,nt,nt,nt,nt,nt,35.5µM
COc1ccc(CN(Cc2ccccc2)C(=O)c2cccc(C#N)c2)cc1COc1ccc(NC(C)=O)cc1,nt,nt,nt,nt,i,i
Cc1ccc(Cn2ccnc2SCC(=O)Nc2ccc3c(c2)OCCO3)cc1,nt,nt,?,?,i,?
O=S(=O)(O)c1cc(O)c(N=Nc2ccc(O)cc2O)c2ccccc12,-83,-94,nt,nt,?,3.5µM
O=C(N=Nc1c(O)[nH]c2ccccc12)c1cccs1,i,?,79µM,i,i,i
O=C(C1CCCN(S(=O)(=O)c2cccc3nsnc23)C1)N1CCN(c2ccccc2Cl)CC1 (configuration not stated),nt,nt,i,nt,i,i
O=C(O)c1cc(O)c2c(c1)[O][Bi][O]2,nt,nt,1µM,nt,nt,nt
O=C1NC(=S)N(C(=O)c2ccc(F)cc2)/C1=C/c1ccccc1,i,i,10µM,45µM,i,40µM
Cc1cc(-c2nc(C)c(C(=O)NNS(=O)(=O)c3ccc(Cl)cc3Cl)s2)no1,i,i,39.8µM,i,i,?
C/C=C/Cn1c(N(C)Cc2ccccc2)nc2c1c(=O)[nH]c(=O)n2C,i,i,50.1µM,i,i,i
Cc1ccc(S(=O)(=O)N2CCOCC2)cc1NC(=O)CSc1ncccn1,i,i,i,i,i,i
SMILES,Six1-Eya2 inh,CtBP-E1A blk,G9a inh,BAZ2B inh,HP1b binding inh,JMJD2A Tudor inh
N#Cc1ccsc1NC(=O)CN(Cc1ccccc1)Cc1ccccc1,i,i,i,i,i,i
Cc1ccc2cc(C(c3nnnn3C(C)(C)C)N3CCCCCC3)c(=O)[nH]c2c1 (configuration not stated),i,i,7.9µM,i,i,i
CCc1ccc(S(=O)(=O)c2cn(Cc3ccccc3)c3cc(F)c(F)cc3c2=O)cc1,nt,nt,?,i,i,i
COc1ccc(C(=O)N2c3ccccc3C=CC2C#N)cc1 (configuration not stated),i,i,i,i,i,i
COc1ccc(NC(=O)Cc2csc(COc3cccc(C)c3)n2)c(OC)c1,nt,nt,i,i,i,i
COc1ccc(CCC(=O)N(C)CC(=O)Nc2ccc(N3CCOCC3)cc2)cc1,i,i,i,i,i,i
Cc1c(Cl)c([N+](=O)[O-])nn1CC(=O)N1CCc2ccccc2C1,i,i,i[0.0925 µM],i,i,i
CCOC(=O)/C(CCC[N+](C)(CC)CC)=N\O,i,i,11µM,i,?,?
CC1OC2(C)OC(=N)C1(C#N)C(C#N)(C#N)C2c1ccccc1 (configuration not stated),i,i,i,i,i,i
Cc1ccc(NC(=O)CN(C)C2CCCCC2)cc1Cl,i,i,nt,?,?,10µM
COC(=O)c1ccc(NC(=O)c2c(NCc3cccc(F)c3)sc3c2CCCC3)cc1,nt,nt,?,i,i,?
COc1ccc(C2=NN(C(=O)CCC(=O)O)C(c3cccs3)C2)cc1 (configuration not stated),i,i,i,i,i,i
COc1cc(C2CC(=O)N(CC(=O)Nc3ccccc3F)c3ccccc3S2)cc(OC)c1OC (configuration not stated),nt,nt,i,i,i,i
CCOCCCn1c(SCc2nc3sc(C(=O)O)c(C)c3c(=O)[nH]2)nnc1-c1ccc(Cl)cc1,i,i,20µM,i,i,?
CC(C)CC(N)c1csc(Nc2ccc(C(=O)NCCCO)cn2)n1 (configuration not stated),-70.1,-77.9,nt,nt,nt,nt
Cc1ccc2scc(N3CCc4ccccc4C3)c(=O)c2c1,nt,nt,?,i,i,i
